Sampled rows, rich in hits. Any-hit rate of the full collection: about 2.9%.
ATXN viability = Viability Counterscreen for Primary qHTS for Inhibitors of ATXN expression. AID 651635, 2014. Potency, µM (doses to about 56.7 µM), usual class: cytotoxic. hit rate 0.49% among 400,000. S2 cells (HEK-293 line with an ATXN2-luciferase reporter) viability, CellTiter-Fluor protease fluorescence, 24 h; note: nearly all actives have a fitted effect of over 40% in size
Nrf2 block = Nrf2 qHTS screen for inhibitors; A549 ARE-Fluc reporter, luciferase luminescence, 18-24 h; Potency, µM (titrated, usually from 46 µM), actives largely listed as inhibitors; hit rate 2.1% among 360,000; note: nearly all actives have a fitted effect of over 60% in size
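Cells were seeded and rested 2 h, then exposed to compounds for 18-24 h. CellTiter-Fluor was read first as a viability measure. BugLite was added 15 min before the final luminescent read of ARE-luciferase activity in A549 cells.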
A549 viability = Nrf2 qHTS screen for inhibitors: counterscreen for cytotoxicity. A549 ARE-Fluc cells, CellTiter-Fluor viability, 18-24 h. Potency, µM (highest dose often 46 µM), most hits filed as inhibitors. hit rate 0.16% among 390,000. AID 504648, 2011
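A549 ARE_Fluc cells in 5% FBS OPTI-MEM were exposed to compounds in concentration-response for 18-24 h at 37 deg C. Viability was read by CellTiter-Fluor fluorescence (Ex 405/Em 525) after 30 min, before the luciferase read.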
Nrf2 activator = qHTS of Nrf2 Activators | Potency, µM (series often up to 46.1 µM), most hits filed as activators | hit rate 0.31% among 410,000 | AREc32 ARE-luciferase reporter (MCF7-derived line), luminescence, 24 h; note: nearly all actives have a fitted effect of over 65% in size
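ARE-driven firefly luciferase activity in AREc32 cells measured after a 24 hr compound exposure at 37 deg C, using Steady-Glo reagent and a 30 min room-temperature hold.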
ATXN2 expr inh = Primary qHTS for Inhibitors of ATXN expression. HEK-293 ATXN2-luciferase reporter, luminescence, 24 h. Potency, µM (doses to about 57 µM), actives largely listed as inhibitors. hit rate 0.72% among 360,000; note: nearly all actives have a fitted effect of over 55% in size
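qHTS (up to 57 uM final) was run with 24 h compound exposure of reporter cells at 37 °C. Each well was multiplexed: SteadyGlo luminescence measured ATXN2-luciferase expression after a fluorogenic Gly-Phe-AFC viability readout (25 uM final).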
A number is an active result; n = inactive; u = inconclusive; x = no result shown; ! = not confirmed by another sample; [ ] = another dose, or the depositor's remark. Calls come from the whole dose curve; as a rule, active = well fitted curve in the direction sought with a large enough effect; inconclusive = small, poorly fitted or top-dose-only effect, or another doubt; inactive = no such curve, though single readings can be large; an effect the other way counts as inactive or inconclusive.

SMILES	ATXN viability	Nrf2 block	A549 viability	Nrf2 activator	ATXN2 expr inh
N#C/C(=C\C=C\c1ccccc1[N+](=O)[O-])c1nc(-c2ccc3c(c2)OCO3)cs1	n	n	n	n	u
O=C(/C=C/c1ccco1)NCC(=O)N/N=C/c1ccccc1[N+](=O)[O-]	n	n	u	11µM	x
CC1CCN(CC(CS(=O)(=O)c2ccc([N+](=O)[O-])cc2)N2CCC(C)CC2)CC1 (stereo unspecified)	n	23µM	u	n	n
CCOCCCNC(=O)c1ccc(-n2c(-c3ccccc3)cc3c2CCCC3)cc1	x	u	n	11µM	x
COc1cc(-c2nc(C(=O)NC3CCCCC3)cc3c2[nH]c2ccccc23)cc(OC)c1OC	u	9.2µM	n	n	n
CC(=O)OCC(=O)[C@@]1(O)CC[C@H]2[C@@H]3CCC4=CC(=O)C=C[C@]4(C)[C@@]3(F)[C@@H](O)C[C@@]21C	n	0.029µM	n	n	n
Cc1c(C(=O)NC2CCCCCC2)sc2ncnc(NCC3CCCO3)c12 (stereo unspecified)	n	x	x	x	x
CCOCCCNC(=O)/C(C#N)=C/c1cc(OC)c(O)c([N+](=O)[O-])c1	u	n	18µM	n	n
Cn1nc(CC(=O)N2CCN(c3ccccc3)CC2)c2ccccc2c1=O	n	n	n	n	n
CNc1cc2c(cc1S(=O)(=O)Nc1ccc(C)c(C)c1)CCC(=O)N2	x	u	n	x	x
CN(C(=O)COC(=O)c1c2c(nc3ccccc13)/C(=C/c1cccc([N+](=O)[O-])c1)CCC2)C1CCS(=O)(=O)C1 (stereo unspecified)	n	n	n	n	n
Cc1ccc(C)c(N(C)S(=O)(=O)c2ccc3[nH]cc(C(=O)NC4CCCC4)c(=O)c3c2)c1	x	x	u	n	u
COc1ccc(OC)c(CCNC(=O)C(C)n2nc(C)c3c(C)n(-c4ccccc4)nc3c2=O)c1 (stereo unspecified)	n	n	n	n	n
C[C@H](CO)N1C[C@H](C)[C@@H](CN(C)C(=O)Nc2ccc(C(F)(F)F)cc2)Oc2c(NC(=O)NC3CCCCC3)cccc2C1=O	28.2µM	u	u	n	u
Oc1c(CN2CCOCC2)cc(COCc2ccccc2)c2cccnc12	n	n	n	n	5.6µM
Cc1nc2cc(-c3cccc(F)c3)nn2c(C)c1CCC(=O)N1CCN(c2ccccn2)CC1	n	u	n	n	n
Cc1ccccc1-c1noc(-c2ccccc2F)n1	n	x	n	8.9µM	n
NS(=O)(=O)c1ccc(CCNC(=O)c2ccc(Cl)s2)cc1	n	n	n	n	n
COc1ccc(SCC(Cc2ccccc2)N2CCN(CCc3ccccc3)CCC2=O)cc1 (stereo unspecified)	x	n	n	x	x
CC(=O)NC(c1cccs1)c1cc([N+](=O)[O-])c2cccnc2c1O (stereo unspecified)	u	u	u	n	13µM
CN(C)S(=O)(=O)c1cccc(NC(=O)c2ccc3nccnc3c2)c1	n	5.8µM	u	n	n
CCN(C(=O)c1ccco1)c1nnc(-c2ccc(OC)cc2)s1	n	n	n	n	n
CC(C)(C)S(=O)(=O)/C(C#N)=N/Nc1ccc(Cl)cc1	u	10µM	u	n	u
Brc1ccc(-c2csc(/N=C/N3CCCC3)n2)cc1	n	12µM	n	n	n
O=C1[C@@H]2CSC(c3ccc(Cl)cc3)N2C(=O)N1c1ccccc1 (stereo partly specified)	n	n	n	n	n
SMILES	ATXN viability	Nrf2 block	A549 viability	Nrf2 activator	ATXN2 expr inh
CCc1ccc(CNC(=O)c2ccc3nc(SCc4ccc(F)cc4)n(C)c3c2)cc1	n	u	n	n	n
C=CC(=O)Nc1cccc(CN2C(=O)N(c3cc(OC)cc(OC)c3)Cc3cnc(NCCCCN(CC)CC)nc32)c1	20µM	n	6.5µM	n	n
Cc1csc(-c2coc3cc(O)cc(C)c3c2=O)n1	n	u	n	10µM	n
O=P(O)(O)OCC(O)CO (stereo unspecified)	n	x	x	x	n
O=C(Cc1ccc(-c2ccc(OCCN3CCOCC3)cc2)cn1)NCc1ccccc1	x	x	x	x	n
CCOC(=O)c1c(SCCN2CCCC2)n(-c2ccccc2)c(=S)n(-c2ccccc2)c1=O	u	u	n	n	22µM
CC12C=CC(=O)C=C1C(F)CC1C3CCC(O)(C(=O)CO)C3(C)CC(O)C12F (stereo unspecified)	n	0.0052µM	n	n	n
O=C(Nc1ccccc1N1CCOCC1)c1cc(-c2ccco2)nc2ccccc12	n	18µM	n	n	n
Cc1nc2ccc(S(=O)(=O)NC(C(=O)N3CCN(c4cccc(Cl)c4)CC3)C(C)C)cc2s1 (stereo unspecified)	n	n	n	n	n
COc1ccc(NC(=O)CSc2ccc3c4c(cccc24)C(=O)c2ccccc2-3)cc1	x	10µM	u	n	u
NS(=O)(=O)c1ccc(CCNC(=O)c2nc(SCc3ccccc3F)ncc2Cl)cc1	n	u	n	n	n
O=C(CN(c1ccc(Cl)c(C(F)(F)F)c1)S(=O)(=O)c1ccccc1)N1CCc2ccccc2C1	u	u	n	n	n
COCCNC(=O)c1ccc(-n2c(-c3ccccc3)cc3c2CCC(C)C3)cc1 (stereo unspecified)	x	n	n	10µM	x
CN(CC(=O)Nc1ccc(Cl)cc1)C(=O)c1ccc(N2CCCC2=O)cc1	n	n	n	n	x
CCCCCCOc1ccc(/C(C)=N/NC2=NCCN2)cc1[N+](=O)[O-]	18µM	n	n	n	x
CCSc1nc2n(n1)C(c1ccc(CC)cc1)C(C(=O)Nc1ccccc1OC)=C(C)N2 (stereo unspecified)	n	x	n	n	n
c1ccc(Nc2ccccc2)cc1	n	n	n	n	n
COc1ccccc1N1CCN(C(=O)CCCNC(=O)Cn2cnc3sc(C)c(C)c3c2=O)CC1	n	23µM	n	n	n
COc1ccc(C2Nc3ccccc3C(=O)N2CC(C)(C)C)cc1COc1ccc(NC(C)=O)cc1 (stereo unspecified)	x	n	n	x	x
CC1(C)CC(C(=O)N2CCOc3ccc(CN4CCC(Oc5cccnc5)CC4)cc3C2)CCO1 (stereo unspecified)	n	x	x	x	x
O=C(N/N=C/c1ccccn1)c1ccc(Cl)cc1	n	u	u	n	u
Cc1ccc2nc(CSc3nc(C)nc4c3oc3ccccc34)[nH]c2c1	u	18µM	u	n	u
Cn1cc(SCC(=O)Nc2nc3ccccc3s2)c2ccccc21	n	u	u	n	25.1µM
O=C(CSC1=NCCS1)Nc1ccc(S(=O)(=O)N2CCCCCC2)cc1	n	15µM	n	n	n
Cc1ccc(NS(=O)(=O)c2cc3c(cc2F)NC(=O)CC3)cc1C	x	n	n	x	x
Cc1cc(-c2cc(F)cc3c2OC(CNC(=O)CCn2cncn2)C3)ccc1F (stereo unspecified)	n	x	x	x	x
O=c1[nH]nc(SCCS(=O)(=O)c2ccc(F)cc2)n1-c1ccc2c(c1)OCCO2	u	n	n	13µM	n
Cc1cc2oc(C(=O)Nc3c(C(=O)Nc4ccccc4)oc4ccccc34)cc(=O)c2cc1C	n	n	n	n	n
